Source: PubChem BioAssay (Tox21)
Several values for one entry are separate records, joined by “and”; a condition that tells them apart may be missing. Identical values can stand only once. Inconclusive results are not listed. More than one record can exist for a structure, and the calls need not agree. Activity calls are given as the source filed them. The call rests on the fitted dose curve; in most records, active means well fitted cell-killing curve with a large enough effect in the repeat runs; inconclusive means weak or mixed curves, or effect the other way; inactive means no such curve, though single readings can be large or run the other way.
On the % scale 0 is the no-effect control and ±100 the full control effect; potency means the concentration at half of the fitted maximal effect.

Assay: qHTS assay to identify small molecule antagonists of the vitamin D receptor (VDR) signaling pathway - cell viability counter screen (AID 743225); further: nearly all actives have a fitted effect of over 50% in size
Conditions: VDR-bla HEK293T viability, CellTiter-Glo luminescence, 16 h; series mostly up to 61 µM; viability change, negative = cytotoxic: at the top concentration
Text: U.S. Tox21 Program National Center for Advancing Translational Sciences [NCATS] NIH Chemical Genomics Center [NCGC] U.S. Environmental Protection Agency [EPA] National Institutes of Environmental Health Sciences [NIEHS] National Toxicology Program [NTP] U.S. Food and Drug Administration [FDA] Tox21 Assay Overview: The vitamin D receptor (VDR), a member of nuclear hormone receptor superfamily, plays a critical role in calcium homeostasis and bone metabolism. It is also involved in cell differentiation and growth, and thrombogenicity. To identify the compounds that inhibit VDR signaling, the VDR-UAS-bla HEK 293T cell line (Invitrogen, Carlsbad, CA, USA) containing a beta-lactamase reporter gene under the control of an upstream activator sequence (UAS) was used to screen the Tox21 10K compound library. The cytotoxicity of the Tox21 compound library against the VDR-bla cell line was tested in parallel by measuring the cell viability using CellTiter-Glo assay (Promega, Madison, WI) in the same wells.
Tox21 Assay Protocol Summary: VDR-bla cells were dispensed at 2,000 cells/5 uL of assay medium per well into black wall/clear-bottom 1536-well plates using a Multidrop Combi (Thermo Fisher Scientific, Waltham, MA) dispenser. After the assay plates were incubated at a 37C and 5% CO2 for 4 h, 23 nL of compounds dissolved in DMSO, positive controls or DMSO only was transferred to the assay plate by a Pintool station (Kalypsys, San Diego, CA), followed by addition of 1 uL of 1-alpha, 25-Dihydroxy Vitamin D3 (3 nM, final concentration in the wells) using a Bioraptr Flying Reagent Dispenser (FRD) workstation (Beckman Coulter, Indianapolis, IN). The plates were incubated at 37C and 5% CO2 for 16 h, and then 1 uL of LiveBLAzerTM B/G FRET substrate was added using a Bioraptr FRD. The plates were incubated at room temperature for 2 h and fluorescence intensity was measured by an Envision plate reader (PerkinElmer, Shelton, CT). For cell viability readout that measures cytotoxicity, 3 ul/well of CellTiter-Glo reagent was added into the assay plates using a Bioraptr FRD. After 30 min incubation at room temperature, the luminescence intensity in the plates was measured using a ViewLux plate reader (PerkinElmer).
In the case of O=C(NC(=O)c1ccccc1Cl)Nc1ccc(OC(F)(F)F)cc1, the “viability change, negative = cytotoxic” value is reported as -0.273% (inactive).
For Nc1nc(N)nc(Cl)n1, the “viability change, negative = cytotoxic” value was 5.42% (inactive).
In the case of Clc1c(Cl)c(Cl)c(Cl)c(Cl)c1Cl, the viability change, negative = cytotoxic is reported as -2.04% [at 6.95 µM] (inactive).
For CC(C)NCC(O)c1ccccc1Cl (stereo not given), the “viability change, negative = cytotoxic” value was -6.98% (inactive).
In the case of O=C1C(Cl)=C(Cl)C(=O)C(Cl)=C1Cl, the Potency is reported as 17.4 µM (active).
For CCNc1nc(NC(C)C(C)C)nc(SC)n1 (stereo not given), the “viability change, negative = cytotoxic” value was 4.79% (inactive).
For CN1CCc2cc(Cl)c(O)cc2[C@H]2c3ccccc3CC[C@@H]21, the “viability change, negative = cytotoxic” value was -5.69% (inactive).
In the case of Cc1nn(-c2cc(NS(C)(=O)=O)c(Cl)cc2Cl)c(=O)n1C(F)F, the “viability change, negative = cytotoxic” value is reported as 12.3% (inactive).
With CC(Cc1ccc2c(c1)OCO2)NO (stereo not given) the “viability change, negative = cytotoxic” value was 0.683% [at 78.8 µM] (inactive).
In the case of O=C(Nc1ccc(F)cc1F)c1cccnc1Oc1cccc(C(F)(F)F)c1, the “viability change, negative = cytotoxic” value is reported as 10.8% [at 78.8 µM] (inactive).
For BrCC(Br)(Br)Br, the “viability change, negative = cytotoxic” value was -21.6% [at 78.8 µM] (inactive).
With CCN(CC)CCc1c[nH]c2ccccc12 the “viability change, negative = cytotoxic” value was 1.21% [at 78.8 µM] (inactive).
For CCC1(CC)C(=O)N=C(O)NC1=O, the “viability change, negative = cytotoxic” value was 10.2% (inactive).
In the case of [O]=[Cr][O][Cr]=[O], the “viability change, negative = cytotoxic” value is reported as 3.63% [at 78.8 µM] (inactive).
With Oc1cc(Cl)cc(Cl)c1 the “viability change, negative = cytotoxic” value was -13.4% [at 78.8 µM] (inactive).
In the case of ClC(Cl)C(Cl)(Cl)Cl, the “viability change, negative = cytotoxic” value is reported as 6.99% (inactive).
For CCCCN(CCCC)C(=S)S, the “viability change, negative = cytotoxic” value was -18% (inactive).
With CCC(C)Br (stereo not given) the “viability change, negative = cytotoxic” value was 11.5% [at 78.8 µM] (inactive).
For O=C1C2(Cl)C3(Cl)C4(Cl)C(Cl)(Cl)C5(Cl)C3(Cl)C1(Cl)C5(Cl)C24Cl (stereo not given), the Potency was 48.2 µM (active) and 46.9 µM (active).
In the case of O=C(O)[C@H](O)[C@@H](O)C(=O)O, the “viability change, negative = cytotoxic” value is reported as 6.63% (inactive).
In the case of O=S(=O)(O)F, the “viability change, negative = cytotoxic” value is reported as 2.54% [at 78.8 µM] (inactive).
With ClC1=C(Cl)[C@]2(Cl)[C@@H]3[C@H]4C[C@H]([C@@H]5O[C@H]45)[C@@H]3[C@@]1(Cl)C2(Cl)Cl the “viability change, negative = cytotoxic” value was 3.3% (inactive).
In the case of COc1ccc2[nH]cc(CCN(C(C)C)C(C)C)c2c1, the “viability change, negative = cytotoxic” value is reported as 3.01% [at 78.8 µM] (inactive).
With O.O.O.O.O.O.O=S(=O)([O-])[O-].[Ni+2] the “viability change, negative = cytotoxic” value was 1.79% (inactive).
In the case of CCCC[N+]1(C)CCCC1 (tested in a mixture with another compound), the “viability change, negative = cytotoxic” value is reported as -0.0938% [at 78.8 µM] (inactive).
In the case of CCCN, the “viability change, negative = cytotoxic” value is reported as 0.295% [at 78.8 µM] (inactive).
With BrCCCBr the “viability change, negative = cytotoxic” value was -9.99% [at 78.8 µM] (inactive).
In the case of Oc1ccc([C@H]2CNCc3c2ccc(O)c3O)cc1O, the “viability change, negative = cytotoxic” value is reported as -2.33% (inactive).
In the case of CC(O)C(=O)[O][Hg][c]1ccccc1 (stereo not given), the Potency is reported as 1.74 µM (active).
In the case of COCCC#N, the “viability change, negative = cytotoxic” value is reported as -6.46% (inactive).
For CC(C)C(Br)C(=O)NC(N)=O (stereo not given), the “viability change, negative = cytotoxic” value was 1.27% (inactive).
With Cc1cc(C2CC2)nc(Nc2ccccc2)n1 the “viability change, negative = cytotoxic” value was -16.7% (inactive).
With OCC(Br)CBr (stereo not given) the “viability change, negative = cytotoxic” value was 5.46% [at 78.8 µM] (inactive).
With CCOP(=O)(OCC)Oc1cc(C)nc(C(C)C)n1 the “viability change, negative = cytotoxic” value was 3.28% [at 78.8 µM] (inactive).
For CCN(CC)C(=S)S, the Potency was “inactive”.
For O=c1[nH]c(Cl)c(Cl)cc1Cl, the “viability change, negative = cytotoxic” value was -0.0242% (inactive).
With CCCCCCCCCCCCCCn1cc[n+](C)c1 the Potency was 27.6 µM (active) and 43.2 µM (active) and inactive.
With CC(C)[C@@H](Nc1ccc(C(F)(F)F)cc1Cl)C(=O)OC(C#N)c1cccc(Oc2ccccc2)c1 (stereo not given in full) the “viability change, negative = cytotoxic” value was -17.4% (inactive).
In the case of ClC1(Cl)C2(Cl)C3(Cl)C4(Cl)C(Cl)(Cl)C5(Cl)C3(Cl)C1(Cl)C5(Cl)C24Cl (stereo not given), the “viability change, negative = cytotoxic” value is reported as -0.715% (inactive).
In the case of C1=CCC=C1, the “viability change, negative = cytotoxic” value is reported as 6.28% (inactive).
